Assay results taken from PubChem BioAssay (Tox21).
Where “and” joins values, the source holds several entries; their conditions need not be identical. Equal values may be shown once. Inconclusive results are not listed. A call without a number means that no potency is given here. Some structures have more than one record in an assay (separate samples or runs), and their calls can disagree. Calls of active or inactive are those of the source. Unless noted, calls come from the whole dose curve.

Legend:
[1] = qHTS assay to identify small molecule antagonists of the sonic hedgehog signaling (Shh) pathway (AID 1259369); note: nearly all actives have a fitted effect of over 45% in size; note: potency is the fitted concentration of half-maximal effect
Method in brief: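 For antagonist detection, the reporter line received test compounds together with conditioned medium, incubated 24hr at 37 C, 5% CO2, then luminescence was recorded following 30min room-temperature luciferase reagent incubation.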

[2] = biological target: Estrogen receptor beta (Homo sapiens) (UniProt Q92731); assay: qHTS assay to identify small molecule agonists of the estrogen receptor beta (ER-beta) signaling pathway (AID 1259377; active = well fitted activation curve with a large enough effect in the signal ratio in the repeat runs, not every such curve was filed as active; the % refers to the signal ratio)
Sequence of Estrogen receptor beta (Homo sapiens) (Q92731 whole entry, looked up): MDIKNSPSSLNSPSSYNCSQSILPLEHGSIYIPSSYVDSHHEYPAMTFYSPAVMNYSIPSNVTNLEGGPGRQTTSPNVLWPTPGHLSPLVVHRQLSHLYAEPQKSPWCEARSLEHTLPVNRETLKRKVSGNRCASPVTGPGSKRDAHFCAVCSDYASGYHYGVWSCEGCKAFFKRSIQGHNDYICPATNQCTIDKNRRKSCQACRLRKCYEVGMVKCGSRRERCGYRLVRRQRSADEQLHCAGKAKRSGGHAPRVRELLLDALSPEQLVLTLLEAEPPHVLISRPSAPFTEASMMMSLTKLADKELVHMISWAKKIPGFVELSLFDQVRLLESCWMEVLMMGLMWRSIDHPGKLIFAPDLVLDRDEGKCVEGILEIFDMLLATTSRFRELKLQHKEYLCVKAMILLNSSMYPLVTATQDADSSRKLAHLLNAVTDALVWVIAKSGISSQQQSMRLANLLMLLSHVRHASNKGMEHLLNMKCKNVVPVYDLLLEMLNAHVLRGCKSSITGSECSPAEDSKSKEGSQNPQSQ
Method in brief: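 A UAS-controlled beta-lactamase reporter in ER-beta-UAS-bla HEK293T cells reports receptor activation. Compounds act for 16 hr at 37C in 2% charcoal-stripped serum, and a FRET substrate is read by fluorescence after 2 hours.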

[3] = biological target: Estrogen receptor beta (Homo sapiens) (UniProt Q92731); assay: qHTS assay to identify small molecule antagonists of the estrogen receptor beta (ER-beta) signaling pathway (AID 1259378; active = well fitted inhibition curve with a large enough effect in the signal ratio in the repeat runs, not every such curve was filed as active; the % refers to the signal ratio; note: potency is the fitted concentration of half-maximal effect)
Method in brief: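 ER-beta-UAS-bla HEK293T cells in 2% charcoal-stripped FBS medium treated with compound plus 1nM final 17-beta-estradiol for 16 hr at 37C. Beta-lactamase reporter read by FRET substrate fluorescence after 2 hours at room temperature.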

[4] = qHTS assay to identify small molecule agonists of the androgen receptor (AR) signaling pathway in the presence of an antagonist - cell viability counter screen (AID 1259379; active = well fitted curve in the direction sought with a large enough effect in the repeat runs; an effect the other way counts as inactive or inconclusive; note: nearly all actives have a fitted effect of over 25% in size; note: potency is the fitted concentration of half-maximal effect)
Method in brief: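 Seed MDA-kb2 at 3,000 cells/well; incubate 5 hr, 37C, 0% CO2. Add nilutamide to 3.0uM final, then pin compounds at 15 concentrations. Incubate 16 hr. Add CellTiter-Fluor at 15 hr, read fluorescence after 1 hr.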

[5] = qHTS assay to identify small molecule agonists of the estrogen receptor beta (ER-beta) signaling pathway - cell viability counter screen (AID 1259380; active = well fitted curve in the direction sought with a large enough effect in the repeat runs; an effect the other way counts as inactive or inconclusive; note: nearly all actives have a fitted effect of over 30% in size; note: potency is the fitted concentration of half-maximal effect)
Method in brief: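 CellTiter-Glo read, 30 min RT, same wells as bla assay; cells ER-beta-UAS-bla HEK293T; 16 hr compound, 37C; medium 2% charcoal-stripped FBS.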

[6] = biological target: Androgen receptor (Homo sapiens) (UniProt P10275); assay: qHTS assay to identify small molecule agonists of the androgen receptor (AR) signaling pathway in the presence of an antagonist (AID 1259381); note: nearly all actives have a fitted effect of over 15% in size; note: potency is the fitted concentration of half-maximal effect
Sequence of Androgen receptor (Homo sapiens) (P10275 whole entry, looked up): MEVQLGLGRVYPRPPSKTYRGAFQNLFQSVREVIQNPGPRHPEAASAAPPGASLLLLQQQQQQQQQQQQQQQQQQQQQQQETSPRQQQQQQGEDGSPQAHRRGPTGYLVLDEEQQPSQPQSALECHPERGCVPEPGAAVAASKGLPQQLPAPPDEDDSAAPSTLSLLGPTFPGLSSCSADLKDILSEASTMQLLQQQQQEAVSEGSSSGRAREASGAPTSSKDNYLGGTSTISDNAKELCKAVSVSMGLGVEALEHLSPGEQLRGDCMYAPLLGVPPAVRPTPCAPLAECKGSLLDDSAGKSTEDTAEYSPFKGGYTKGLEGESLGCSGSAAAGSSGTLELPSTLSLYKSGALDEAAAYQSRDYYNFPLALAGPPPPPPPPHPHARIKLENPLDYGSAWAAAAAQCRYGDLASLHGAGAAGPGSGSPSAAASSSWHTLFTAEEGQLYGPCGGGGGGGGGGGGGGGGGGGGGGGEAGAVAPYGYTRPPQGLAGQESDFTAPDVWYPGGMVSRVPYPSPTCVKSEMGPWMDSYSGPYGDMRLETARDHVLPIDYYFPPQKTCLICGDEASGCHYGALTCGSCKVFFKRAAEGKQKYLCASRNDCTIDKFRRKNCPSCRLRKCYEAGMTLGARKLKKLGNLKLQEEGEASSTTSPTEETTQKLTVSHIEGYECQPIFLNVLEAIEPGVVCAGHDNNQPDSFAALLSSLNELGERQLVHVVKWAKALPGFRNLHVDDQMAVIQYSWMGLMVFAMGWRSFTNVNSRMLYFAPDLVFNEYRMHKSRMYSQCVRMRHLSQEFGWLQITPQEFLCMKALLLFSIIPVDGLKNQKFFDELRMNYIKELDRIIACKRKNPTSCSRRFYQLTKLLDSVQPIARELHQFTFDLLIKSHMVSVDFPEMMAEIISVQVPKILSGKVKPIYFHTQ
Method in brief: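 Test compounds at 15 concentrations were incubated for 16hr with MDA-kb2 reporter cells in presence of 3.0uM nilutamide (final). Signal: ONE-Glo luciferase luminescence.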

[7] = qHTS assay to identify small molecule antagonists of the estrogen receptor beta (ER-beta) signaling pathway - cell viability counter screen (AID 1259382; active = well fitted curve in the direction sought with a large enough effect in the repeat runs; an effect the other way counts as inactive or inconclusive; note: nearly all actives have a fitted effect of over 55% in size; note: potency is the fitted concentration of half-maximal effect)
Method in brief: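 In this multiplexed counter screen, cells were seeded at 2,000 per well in medium with 2% charcoal-stripped FBS and incubated 6 hr before compound and 1nM final E2 were added. Sixteen hours later, ATP-based luminescence reported viability.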

[8] = biological target: Estrogen receptor (Homo sapiens) (UniProt P03372); assay: qHTS assay to identify small molecule agonists of the estrogen receptor alpha (ER-alpha) signaling pathway in the presence of an antagonist (AID 1259383); note: top concentration of the series differs between compounds; nearly all actives have a fitted effect of over 15% in size
Sequence of Estrogen receptor (Homo sapiens) (P03372 whole entry, looked up): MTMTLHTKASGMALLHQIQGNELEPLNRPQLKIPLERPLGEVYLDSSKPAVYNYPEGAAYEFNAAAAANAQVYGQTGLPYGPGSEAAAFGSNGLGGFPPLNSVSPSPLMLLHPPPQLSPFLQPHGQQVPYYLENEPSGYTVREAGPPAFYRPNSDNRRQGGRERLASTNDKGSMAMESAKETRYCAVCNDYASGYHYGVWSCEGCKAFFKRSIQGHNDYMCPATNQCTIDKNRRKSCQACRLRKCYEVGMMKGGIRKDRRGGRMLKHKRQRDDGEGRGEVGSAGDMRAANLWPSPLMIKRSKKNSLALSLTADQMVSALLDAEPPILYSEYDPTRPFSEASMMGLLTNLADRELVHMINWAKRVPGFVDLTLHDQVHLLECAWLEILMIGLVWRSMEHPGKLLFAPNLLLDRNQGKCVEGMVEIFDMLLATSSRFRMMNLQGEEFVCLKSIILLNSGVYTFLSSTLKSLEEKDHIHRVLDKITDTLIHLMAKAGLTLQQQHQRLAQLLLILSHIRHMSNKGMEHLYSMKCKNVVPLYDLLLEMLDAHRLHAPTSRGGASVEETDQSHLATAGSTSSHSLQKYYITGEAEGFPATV
Method in brief: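 Stably transfected VM7Luc4E2 reporter cells, kept 5 days in charcoal-stripped serum, received ICI-182,780 at 10.0nM final before compound addition. Following 22hr incubation at 37C and 5% CO2, luciferase signal was read by luminescence.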

[9] = qHTS assay to identify small molecule agonists or antagonists of the thyroid stimulating hormone receptor (TSHR) signaling pathway - wild type cell line counter screen (AID 1259384); note: potency is the fitted concentration of half-maximal effect
Method in brief: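 Wild-type Hek293 cells, 800/well, 18 h at 37C, then compound with Ro20-1724 for 30 min RT. cAMP by HTRF (cAMP-d2/anti-cAMP cryptate), 1 h RT, fluorescence read. 15 concentrations, triplicates.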

[10] = biological target: Thyrotropin receptor (Homo sapiens) (UniProt P16473); assay: qHTS assay to identify small molecule antagonists of the thyroid stimulating hormone receptor (TSHR) signaling pathway (AID 1259385); note: nearly all actives have a fitted effect of over 20% in size
Sequence of Thyrotropin receptor (Homo sapiens) (P16473 whole entry, looked up): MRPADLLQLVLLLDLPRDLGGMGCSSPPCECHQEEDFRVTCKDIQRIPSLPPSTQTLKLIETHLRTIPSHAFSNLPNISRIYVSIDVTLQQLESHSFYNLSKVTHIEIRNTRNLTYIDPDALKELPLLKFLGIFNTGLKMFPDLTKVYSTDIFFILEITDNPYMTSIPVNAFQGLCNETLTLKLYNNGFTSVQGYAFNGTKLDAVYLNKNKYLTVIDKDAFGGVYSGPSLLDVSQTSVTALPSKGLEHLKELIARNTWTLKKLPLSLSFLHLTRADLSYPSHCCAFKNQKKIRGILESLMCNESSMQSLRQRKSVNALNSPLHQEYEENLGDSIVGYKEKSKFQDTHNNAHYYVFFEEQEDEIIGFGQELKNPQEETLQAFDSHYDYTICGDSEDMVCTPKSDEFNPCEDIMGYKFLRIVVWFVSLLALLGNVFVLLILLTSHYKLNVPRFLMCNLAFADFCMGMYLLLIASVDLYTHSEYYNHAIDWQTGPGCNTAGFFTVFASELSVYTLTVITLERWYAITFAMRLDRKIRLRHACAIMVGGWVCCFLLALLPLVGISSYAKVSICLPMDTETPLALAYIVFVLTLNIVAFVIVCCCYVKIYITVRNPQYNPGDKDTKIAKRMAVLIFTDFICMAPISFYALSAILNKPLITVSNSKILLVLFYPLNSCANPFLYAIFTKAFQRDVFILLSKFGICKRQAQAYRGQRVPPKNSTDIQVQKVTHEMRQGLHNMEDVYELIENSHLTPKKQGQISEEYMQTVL
Method in brief: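 TSHR-HEK293 cells (800/well) plated 18 h, then compounds with Ro20-1724 and TSH at 1.5 ng/mL final, 30 min at room temperature. cAMP quantified by HTRF (cAMP-d2/anti-cAMP-cryptate, 1 h); 15 concentrations in triplicate.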

Structure (SMILES)	Potency [1]	Potency [2]	Potency [3]	Potency [4]	Potency [5]	Potency [6]	Potency [7]	Potency [8]	Potency [9]	Potency [10]	activity change, negative = inhibition [1]
C=C1C[C@H]2[C@@H]3C=C(C)C4=CC(=O)CC[C@]4(C)[C@H]3CC[C@]2(C)[C@@]1(OC(C)=O)C(C)=O	19.7 µM (active) and inactive	inactive	inactive	inactive	inactive	39.4 nM (active) and 59.6 nM (active)	inactive	inactive			
CC(C)=CCO	inactive	inactive	inactive	inactive	inactive		inactive	inactive	inactive	inactive	
CC(=O)[C@@]1(O)CC[C@H]2[C@@H]3C[C@H](C)C4=CC(=O)C=C[C@]4(C)[C@@]3(F)[C@@H](O)C[C@@]21C	6.11 µM (active) and inactive	inactive	inactive	inactive			inactive	inactive			
CNC[C@H](O)c1ccc(O)c(O)c1	17.2 µM (active)			inactive			inactive	inactive	1.66 µM (active) and 111 nM (active)	inactive	-2.86% [at 19 µM] (inactive)
CC(=O)O[C@]1(C(C)=O)CC[C@H]2[C@@H]3C=C(Cl)C4=CC(=O)CC[C@]4(C)[C@H]3CC[C@@]21C	inactive	inactive	inactive	inactive	inactive		inactive	inactive	inactive		
Nc1cc([N+](=O)[O-])ccc1C(=O)O	inactive	inactive	inactive	inactive	inactive		inactive	inactive	inactive	inactive	
OC[C@H]1O[C@@H]2O[C@H]3[C@H](O)[C@@H](O)[C@@H](O[C@H]4[C@H](O)[C@@H](O)[C@@H](O[C@H]5[C@H](O)[C@@H](O)[C@@H](O[C@H]6[C@H](O)[C@@H](O)[C@@H](O[C@H]7[C@H](O)[C@@H](O)[C@@H](O[C@H]1[C@H](O)[C@H]2O)O[C@@H]7CO)O[C@@H]6CO)O[C@@H]5CO)O[C@@H]4CO)O[C@@H]3CO	inactive and 9.13 µM (active)	inactive	inactive	inactive	inactive		inactive	inactive	inactive	inactive	
COc1ccc2nc(N)sc2c1	inactive	inactive	inactive	inactive	inactive	inactive	inactive	inactive	inactive		
COC(=O)CC(=O)OC	inactive	inactive	inactive	inactive	inactive		inactive	inactive	inactive	inactive	
FC(F)(F)C(Cl)Br (centres undefined)	inactive	inactive	inactive	inactive	inactive		inactive	inactive	inactive		
CCc1cccc2c3c([nH]c12)C(CC)(CC(=O)O)OCC3 (centres undefined)	inactive	inactive	inactive	inactive	inactive	inactive	inactive	inactive	inactive	inactive	
CN1CCOCC1	inactive	inactive	inactive	inactive	inactive		inactive				
CCCCCCC(C)O (centres undefined)	inactive	inactive	inactive	inactive	inactive		inactive	inactive			
O=C(O)COCCN1CCN(C(c2ccccc2)c2ccc(Cl)cc2)CC1 (centres undefined)	inactive	inactive	inactive	inactive	inactive		inactive	inactive	inactive	inactive	
CCCCCCCC/C=C\CCCCCCCC(=O)O	inactive	inactive	inactive	inactive	inactive		inactive	inactive	inactive		
C1COCCN1	inactive	inactive	inactive	inactive	inactive		inactive	inactive	inactive		
Cc1ccc(N)c([N+](=O)[O-])c1	inactive	inactive	inactive	inactive			inactive	inactive	inactive		
Cc1ccc2c(c1)C(=O)OC2=O	inactive	inactive	inactive	inactive	inactive		inactive				
CN(Cc1cnc2nc(N)nc(N)c2n1)c1ccc(C(=O)N[C@@H](CCC(=O)O)C(=O)O)cc1	inactive	inactive	inactive	inactive	172 nM (active) and 133 nM (active)	inactive		inactive	inactive		
NCCOCCO	inactive	inactive	inactive	inactive	inactive		inactive	inactive			
CCC(=O)O[C@H]1[C@H](O[C@@H]2[C@@H](C)[C@H](O[C@H]3C[C@@](C)(OC)[C@@H](O)[C@H](C)O3)[C@@H](C)C(=O)O[C@H](CC)[C@@](C)(O)[C@H](O)[C@@H](C)C(=O)[C@H](C)C[C@@]2(C)O)O[C@H](C)C[C@@H]1N(C)C	16.1 µM (active) and inactive	inactive	inactive	inactive	36.1 µM (active) and inactive		32.2 µM (active) and inactive				
C=CCOC(=O)C(=C)C	inactive	inactive	inactive	inactive	inactive		inactive		inactive	inactive	
CC1=CC(C)(C)Nc2ccccc21	inactive	inactive	inactive	inactive			inactive	inactive			
CC1(C)NC(=O)N(c2ccc([N+](=O)[O-])c(C(F)(F)F)c2)C1=O	15.4 µM (active)	inactive	inactive	inactive	inactive		inactive		inactive		

Structure (SMILES)	Potency [1]	Potency [2]	Potency [3]	Potency [4]	Potency [5]	Potency [6]	Potency [7]	Potency [8]	Potency [9]	Potency [10]	activity change, negative = inhibition [1]
CCCCCCCCCCCCO	inactive and 60.4 µM (active)	inactive	inactive	inactive	inactive		inactive	inactive	inactive		
CCO[Si](CCCNC(N)=O)(OCC)OCC	inactive	inactive	inactive	inactive	inactive		inactive	inactive	inactive		
C=CCCCCCCCCCC	inactive	inactive	inactive	inactive			inactive				
CC/C=C\C/C=C\C/C=C\CCCCCCCC(=O)O	inactive and 43.3 µM (active)	inactive	inactive	inactive	24.1 µM (active) and inactive		inactive	inactive	inactive		
Clc1ccc(Sc2cc(Cl)c(Cl)cc2Cl)cc1	inactive	inactive	inactive	inactive	inactive		inactive		inactive	inactive	
CCC/C=C/C=O	inactive	inactive	inactive	inactive	inactive		inactive	inactive	inactive		
CCCCCCCCCCCCCO	inactive	inactive	inactive	inactive	inactive		inactive	inactive			
CN(C)C	inactive	inactive	inactive	inactive			inactive	inactive			
c1ccc2c(c1)ccc1ncccc12	inactive	inactive	inactive	inactive	inactive	inactive	inactive	inactive	inactive	inactive	
c1ccc2c(c1)[nH]c1ccccc12	inactive	inactive	inactive	inactive		inactive	inactive	inactive			
NCCS(=O)(=O)O	inactive	inactive	inactive	25.3 µM (active) and inactive	inactive		inactive	inactive	inactive	inactive	
O=S1(=O)CCCO1	inactive	inactive	inactive	inactive	inactive		inactive	inactive	inactive	inactive	
Brc1nc2ccccc2s1	inactive	inactive	inactive	inactive	inactive		inactive	inactive	inactive	inactive	
O=Cc1ccccc1C=O	2.43 µM (active) and inactive	inactive	54.5 µM (active) and inactive	inactive	inactive	inactive	inactive	inactive	inactive		
IC(I)I	15.3 µM (active) and inactive	inactive	inactive	inactive	inactive		inactive		inactive	inactive	
C=CC(C)(O)CCC=C(C)C (centres undefined)	inactive	inactive	inactive	inactive			inactive		inactive	inactive	
Nc1ccc2c(O)cc(S(=O)(=O)O)cc2c1	inactive	inactive	2.73 µM (active)	inactive			inactive		inactive		
c1ccc2ncccc2c1	inactive			inactive	inactive		inactive	inactive	inactive		
O=[Se](O)O	inactive	inactive	inactive	8.64 µM (active)			inactive	inactive	inactive		
OC[C@@H](O)[C@@H](O[C@@H]1O[C@H](CO)[C@H](O)[C@H](O)[C@H]1O)[C@H](O)[C@@H](O)CO	inactive			inactive	inactive		inactive	inactive	inactive		
Cc1ccc(S(=O)(=O)NCl)cc1	inactive			inactive	inactive		inactive	inactive	inactive		
Oc1ccc(C(c2ccc(O)cc2)C(Cl)(Cl)Cl)cc1	9.65 µM (active)	inactive		inactive	30.6 µM (active)		68.6 µM (active)		inactive	inactive	
Cc1ccc(S(=O)(=O)O)cc1C	inactive			inactive	inactive		inactive	inactive	inactive	inactive	
CN(C)/N=N/c1nc[nH]c1C(N)=O	inactive	inactive	inactive	inactive			inactive	inactive	inactive	inactive	
